Structures are written as SMILES. For some assays here: Results with a measured potency or affinity are listed apart. The source made the active and inactive calls.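 Rule for the calls, unless noted: active = fluorescence ratio normalized to control raised more than 50% in primary screen plus both repeat runs; inactive = the rest.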

Test [1] deals with TRPC4 beta (transient receptor potential cation channel C4), mouse. Nature of the test: TRPC4 cation channel opening, retest – cell-based, Fluo4 calcium, HEK293 TRPC4beta/mu-opioid, duplicates, 10 µM, confirmation (AID 2426). The settings on record: Fluo4 calcium fluorescence, at 10 µM; hits give high values.
In test [2] the test system is transient receptor potential cation channel C4 beta (TRPC4), mouse. Description: TRPC4 cation channel opening, second retest – cell-based, second round, Fluo4, HEK293 TRPC4beta/mu-opioid, 1 µM, confirmation (AID 2461;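 active = primary screen active and over 50% activation in each of two duplicate runs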). To be noted: Fluo4 calcium fluorescence, at 1 µM; hits give high values.
Test [3] relates to TRPC4 (transient receptor potential cation channel C4 beta), mouse. Nature of the test: potentiation of DAMGO EC20 TRPC4 response – cell-based, second round, Fluo-4, HEK293 TRPC4beta/mu-opioid, 1 µM, confirmation (AID 2554;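 active = primary screen hit whose fluorescence ratio, in both repeats, exceeds the weak agonist control mean by 3 SD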). To be noted: DAMGO EC20, Fluo-4 calcium flux, at 1 µM; hits give high values.
Test [4] has as its system TRPC4 beta (transient receptor potential cation channel C4), mouse. Description: potentiation of DAMGO EC20 TRPC4 response – cell-based, Fluo-4, HEK293 TRPC4beta/mu-opioid, confirmation (AID 2555;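 active = primary screen hit whose calcium fluorescence ratio, in both repeats, exceeds the weak agonist control mean by 3 SD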). The settings on record: DAMGO EC20, Fluo-4 calcium flux, at 10 µM; hits give high values.
Test [5] concerns the target Short transient receptor potential channel 4 (Mus musculus) (UniProt Q9QUQ5). Nature of the test: blockers of DAMGO-evoked TRPC4 calcium flux – cell-based, Fluo4, HEK293 TRPC4beta/mu-opioid, confirmation (AID 2636;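 active = calcium signal cut by more than 3 SD below the full-agonist control yet still positive, in both repeats and the earlier primary screen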). To be noted: at 10 µM; hits give high values.
Test [6] shares this target. Nature of the test: blockers of DAMGO-evoked TRPC4 calcium flux – cell-based, second round, Fluo4, HEK293 TRPC4beta/mu-opioid, 1 µM, confirmation (AID 2637;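 active = calcium signal ratio cut to more than 3 SD under the fully stimulated control mean yet still positive, in both repeats and the primary screen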;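 for inhibition: percent of integrated ratio relative to wells lacking test compound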). The settings on record: at 1 µM; hits give high values.
The target is the same in test [7]. Description: calcium entry via TRPC4 opening agents – cell-based, HEK293 TRPC4/mu-opioid, Fluo-4 calcium, dose response (AID 434937;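 active = primary screen activator hit with a dose response curve and TRPC4 channel activation at any tested dose; inactive = no activation, no dose response, or not a primary hit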).
Test [8] has the same target. Nature of the test: potentiation of DAMGO-evoked TRPC4 calcium signal – cell-based, HEK293 TRPC4/mu-opioid, Fluo-4 calcium, EC20 DAMGO, dose response (AID 434941;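 active = earlier screen potentiator hit that boosts the TRPC4 ion channel at some dose, with a dose response; inactive = no potentiation, no dose response, or not a prior hit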;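 note: calcium entry triggered by an EC20 dose of DAMGO at the co-expressed mu-opioid receptor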).
Test [9] concerns the target Short transient receptor potential channel 6 (Mus musculus) (UniProt Q61143). Description: TRPC6 blockade by TRPC4 inhibitor hits – cell-based, HEK293, membrane potential dye, duplicate, selectivity assay for TRPC4 inhibitor project, confirmation (AID 434948;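 active = active in primary screen and both duplicates, each dropping signal beyond three positive-control SD with fluorescence still positive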). To be noted: HEK293 TRPC6, membrane potential dye fluorescence, at 10 µM, stimulated with maximal-effect acetylcholine; hits give high values.

Test [10] has the same target. Description: TRPC6 opening by TRPC4 activator hits – cell-based, HEK293, membrane potential dye, duplicate, selectivity assay for TRPC4 activator project, confirmation (AID 434950;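 active = membrane potential signal rise above negative control mean plus 3 SD in both duplicates, also active in the earlier TRPC4 screen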). To be noted: HEK293 TRPC6, membrane potential fluorescence, at 10 µM; activation: hits give high values; outcome: activation.
Test [11] shares this target. Description: positive modulators of mouse TRPC6 channel – HEK293 cells, membrane potential dye, duplicate, selectivity assay for TRPC4 potentiator project, confirmation (AID 434952;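 active = compound raising the membrane signal above positive-control mean plus 3 SD in both repeats, and a primary screen hit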). To be noted: HEK293 TRPC6, membrane potential dye fluorescence, at 10 µM, maximal acetylcholine added after compound; hits give high values.
Test [12] has as its target Short transient receptor potential channel 4 (Mus musculus) (UniProt Q9QUQ5). Description: calcium flux activators in TRPC4/5HT1a cells, counter-screen for TRPC4 activator project, cell-based, second counter screen, HEK293 TRPC4/5HT1a, Fluo-4 (AID 434977;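 active = calcium signal rise above buffer-control mean plus 5 SD in both duplicates, and also a hit in the primary screen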). The settings on record: Fluo-4 calcium flux, at 10 µM; hits give high values.
The nature of test [13]: serotonin-gated TRPC4 signal block – cell-based, second counter screen, HEK293 TRPC4/5HT1a, Fluo-4, counter-screen for TRPC4 inhibitor project, confirmation (AID 434978;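 active = primary screen active whose calcium signal fell more than 3 SD beyond the full-serotonin control mean in both duplicate plates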;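 for outcome: serotonin given first at submaximal then at maximal dose after compound preincubation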). To be noted: Fluo-4 calcium flux, at 10 µM, serotonin added to trigger calcium flux; hits give high values.
The test system of test [14] is TRPC4 (mouse), co-expressed with 5HT1a in HEK293. Description: enhancement of serotonin-evoked TRPC4 response – cell-based, second counter screen, HEK293 TRPC4/5HT1a, Fluo-4, counter-screen for TRPC4 potentiator project, confirmation (AID 434979;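 active = signal rise over 3 SD above mean of control wells given weak agonist, in both repeats and first screen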). The settings on record: Fluo-4 calcium flux, at 10 µM, serotonin added at its EC20 dose; hits give high values.
Test [15] is described as follows: nonspecific calcium rise without TRPC4 – cell-based, HEK293 mu-opioid receptor line, counter-screen for TRPC4 activator project, confirmation (AID 449723;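 active = hit in primary screen, with calcium signal over 5 SD above buffer well mean in both duplicates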;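 note: counter screen cells carry the mu-opioid receptor alone and lack TRPC4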). To be noted: HEK293 mu-opioid cells, Fluo-4 calcium fluorescence, at 10 µM; hits give high values.
The nature of test [16]: nonspecific potentiation of DAMGO calcium response – cell-based, HEK293 mu-opioid receptor line, counter-screen for TRPC4 allosteric potentiator project, confirmation (AID 449724;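 active = calcium signal rise more than 3 SD above the low-dose agonist control mean, in both duplicate plates and the primary screen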;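 note: HEK293 cells carrying mu-opioid receptor only with no TRPC4 channel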). The settings on record: HEK293 mu-opioid receptor cells, Fluo-4 calcium flux, at 10 µM, compound added before EC20 DAMGO stimulus; hits give high values.

Sequence of Short transient receptor potential channel 6 (Mus musculus) (Q61143 whole entry, looked up): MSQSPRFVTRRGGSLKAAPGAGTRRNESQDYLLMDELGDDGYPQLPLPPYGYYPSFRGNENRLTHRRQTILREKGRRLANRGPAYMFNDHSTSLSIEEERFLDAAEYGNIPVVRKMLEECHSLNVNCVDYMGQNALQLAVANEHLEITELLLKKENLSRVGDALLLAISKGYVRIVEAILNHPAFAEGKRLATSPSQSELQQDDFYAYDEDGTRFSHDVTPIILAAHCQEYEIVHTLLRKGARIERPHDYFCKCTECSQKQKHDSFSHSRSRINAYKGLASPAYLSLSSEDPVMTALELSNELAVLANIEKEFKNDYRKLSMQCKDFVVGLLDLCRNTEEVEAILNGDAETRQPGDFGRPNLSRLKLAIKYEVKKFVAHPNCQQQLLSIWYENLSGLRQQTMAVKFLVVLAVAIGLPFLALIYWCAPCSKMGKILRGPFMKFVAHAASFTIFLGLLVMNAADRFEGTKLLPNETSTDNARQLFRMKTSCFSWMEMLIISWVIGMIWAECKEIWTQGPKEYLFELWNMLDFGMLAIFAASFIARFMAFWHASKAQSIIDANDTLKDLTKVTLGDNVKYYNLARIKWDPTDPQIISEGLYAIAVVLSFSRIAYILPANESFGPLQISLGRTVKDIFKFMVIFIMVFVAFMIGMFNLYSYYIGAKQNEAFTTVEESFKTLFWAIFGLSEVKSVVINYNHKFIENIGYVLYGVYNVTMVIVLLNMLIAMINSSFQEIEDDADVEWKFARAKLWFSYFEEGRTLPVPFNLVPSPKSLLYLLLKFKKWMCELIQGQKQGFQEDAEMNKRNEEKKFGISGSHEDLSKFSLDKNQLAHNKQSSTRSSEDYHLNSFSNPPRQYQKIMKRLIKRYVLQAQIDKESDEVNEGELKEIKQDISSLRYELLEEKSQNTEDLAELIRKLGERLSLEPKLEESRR
Sequence of Short transient receptor potential channel 4 (Mus musculus) (Q9QUQ5 whole entry, looked up): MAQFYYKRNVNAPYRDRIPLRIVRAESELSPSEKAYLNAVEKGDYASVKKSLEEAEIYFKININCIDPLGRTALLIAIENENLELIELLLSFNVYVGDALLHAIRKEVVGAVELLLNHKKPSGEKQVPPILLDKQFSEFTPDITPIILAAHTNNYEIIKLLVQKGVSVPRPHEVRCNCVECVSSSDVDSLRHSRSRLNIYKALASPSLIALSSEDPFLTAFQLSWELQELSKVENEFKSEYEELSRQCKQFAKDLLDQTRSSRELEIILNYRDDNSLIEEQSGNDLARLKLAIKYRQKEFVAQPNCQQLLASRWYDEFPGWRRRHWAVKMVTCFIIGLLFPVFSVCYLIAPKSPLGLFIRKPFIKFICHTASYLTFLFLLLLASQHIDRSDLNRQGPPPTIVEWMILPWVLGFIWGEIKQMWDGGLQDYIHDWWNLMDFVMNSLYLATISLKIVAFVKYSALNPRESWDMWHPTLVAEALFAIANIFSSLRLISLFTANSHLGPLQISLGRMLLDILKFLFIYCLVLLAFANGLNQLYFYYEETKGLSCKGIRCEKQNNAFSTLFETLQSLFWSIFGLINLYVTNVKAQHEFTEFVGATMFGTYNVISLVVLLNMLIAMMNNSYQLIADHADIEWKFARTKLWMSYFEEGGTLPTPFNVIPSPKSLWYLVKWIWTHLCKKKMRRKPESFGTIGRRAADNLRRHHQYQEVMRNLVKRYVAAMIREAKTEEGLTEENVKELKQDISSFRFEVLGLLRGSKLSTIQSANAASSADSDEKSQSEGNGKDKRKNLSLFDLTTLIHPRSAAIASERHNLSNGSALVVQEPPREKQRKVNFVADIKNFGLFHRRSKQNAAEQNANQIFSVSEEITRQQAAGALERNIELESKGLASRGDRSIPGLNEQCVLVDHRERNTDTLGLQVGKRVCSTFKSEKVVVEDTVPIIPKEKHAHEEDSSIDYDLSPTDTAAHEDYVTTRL

Turning to `NC(=O)c1nsc(C(=O)N(Cc2ccccc2Cl)C(C(=O)NCC2CCCO2)c2ccc(O)cc2)c1N` (centres undefined), the result in [1], in test [2], in test [3], in test [4], in [6] and in test [7] was inactive. The outcome in test [8], in test [9], in test [10], in test [11], in [12] and in [14] was inactive. The result in test [15] and in test [16] was inactive. In addition, the figures for the inhibition in test [5] and in test [13] were 90% (active) and 28.6% (active), respectively.
On to `CCOc1ccccc1-n1c(SCC(=O)Nc2nccs2)nnc1-c1ccoc1C`, for which the outcome in test [1], in [2], in test [3], in test [4], in [7] and in test [8] was inactive. The outcome in test [9], in test [10], in test [11], in test [12], in test [13] and in test [14] was inactive. Further, the result in test [15] and in test [16] was inactive. For the same molecule, the results for the inhibition in test [5] and in test [6] were 52% (active) and 44% (active), respectively.
As for `COc1cc(CN(C)CC2CCCN(CCc3ccccc3F)C2)cc(Cl)c1OC` (centres undefined), the result in test [1], in test [2], in test [3], in test [4], in [6] and in test [7] was inactive. Further, the result in test [8], in test [9], in test [10], in test [11], in test [12] and in test [14] was inactive. Besides, the result in test [15] and in test [16] was inactive. The inhibition was 93% (active) in test [5] and 0.1% (active) in [13].
Turning to `Clc1ccc(C[n+]2cc(-c3ccccc3)n3c2CCC3)cc1Cl`, the outcome in test [1], in [2], in test [3], in [4], in test [7] and in test [8] was inactive. Besides, the outcome in [9], in [10], in test [11], in test [12], in test [14] and in test [15] was inactive. Further, in test [16], the result was inactive. Moreover, the inhibition in test [5] is 93% (active); in [6] it was 60% (active); in test [13] it was 25.4% (active).
Turning to `CCOC(=O)C1(CCc2ccccc2)CCN(Cc2ccccn2)CC1`, the outcome in test [1], in [2], in [3], in test [4], in [6] and in test [7] was inactive. In addition, the outcome in test [8], in test [9], in test [10], in [11], in [12] and in test [13] was inactive. Besides, the result in test [14], in test [15] and in test [16] was inactive. Besides, the inhibition in test [5] was 88% (active).
Take `NS(=O)(=O)c1ccc(CCNCc2ccccc2OCc2ccc(F)cc2)cc1`: the result in [1], in [2], in [3], in test [4], in test [7] and in test [8] was inactive. For the same molecule, the call in test [9], in test [10], in test [11], in test [12], in test [14] and in test [15] was inactive. Moreover, the result in [16] was inactive. The inhibition in [5] was 91% (active); in [6], 55% (active); in test [13] it was 24.6% (active).
Turning to `CCCN(c1nc(C)cc(OC)n1)S(=O)(=O)c1ccccc1`, the outcome in [1], in test [2], in [3], in test [4], in test [6] and in [7] was inactive. The result in test [8], in test [9], in test [10], in [11], in test [12] and in [14] was inactive. Further, the outcome in test [15] and in test [16] was inactive. For the same molecule, the values for the inhibition in test [5] and in test [13] were 59% (active) and 25.2% (active), respectively.
As to `CN1CCN(Cc2cn[nH]c2-c2ccc(F)cc2F)[C@@H](c2ccccc2)C1`, the result in test [1], in test [2], in [3], in test [4], in test [5] and in test [6] was inactive. Further, the outcome in test [7], in test [8], in [9], in [10], in [11] and in test [12] was inactive. Further, the result in test [13], in test [14], in test [15] and in [16] was inactive.
For the molecule `O=C(O)c1ccc(CSc2nc(-c3ccc(Cl)cc3)cc(C(F)(F)F)n2)cc1`, the outcome in test [1], in test [2], in test [3], in test [4], in test [6] and in [7] was inactive. In addition, the outcome in test [8], in test [9], in test [10], in test [11], in [12] and in test [14] was inactive. Further, the outcome in test [15] and in [16] was inactive. The inhibition was 77% (active) in [5] and 19.2% (active) in test [13].
`CCCCn1c(NCCO)nc2ccccc21`: the outcome in test [1], in test [2], in test [3], in test [4], in test [7] and in [8] was inactive. The molecule was called inactive in [9], in [10], in test [11], in test [12], in test [14] and in test [15]. In test [16], the outcome was inactive. The inhibition in test [5] was 92% (active); in test [6], 66% (active); in test [13] it was 29.5% (active).
Take `CN(CC1CCCN(CCc2cccc(C(F)(F)F)c2)C1)C(=O)c1cc2ccccc2o1` (centres undefined): the outcome in [1], in test [2], in test [3], in test [4], in test [6] and in [7] was inactive. The result in test [8], in test [9], in [10], in test [11], in test [12] and in test [14] was inactive. Besides, the result in test [15] and in test [16] was inactive. In addition, the inhibition was 85% (active) in test [5] and 1.18% (active) in [13].
Take `C=CCN(CC(O)c1cccc([N+](=O)[O-])c1)C(C)CCc1ccccc1` (centres undefined): the result in [1], in [2], in test [3], in test [4], in test [6] and in test [7] was inactive. Also, the result in test [8], in test [9], in [10], in test [11], in test [12] and in test [14] was inactive. Moreover, the outcome in [15] and in [16] was inactive. For the same molecule, the figures for the inhibition in [5] and in [13] were 79% (active) and 25.6% (active), respectively.
`Cc1ccc(OCCn2c(C)nc3ccccc32)cc1`: the result in [1], in test [2], in [3], in test [4], in test [7] and in [8] was inactive. Also, the molecule was classed as inactive in test [9], in test [10], in [11], in test [12], in test [14] and in test [15]. For the same molecule, the result in [16] was inactive. The inhibition in test [5] is 94% (active); in test [6] it was 61% (active); in [13], 13% (active).
For `COc1ccc(OC)c(Nc2cc(-c3ccccc3)nc(N)n2)c1`, the result in [1], in test [2], in test [3], in test [4], in test [7] and in test [8] was inactive. The outcome in test [10], in test [11], in [12], in test [14], in test [15] and in test [16] was inactive. The inhibition in test [5] was 100% (active); in test [6], 49% (active); in [9], 55.5% (active); in test [13], 37.9% (active).

The record behind these values is PubChem BioAssay.
